Results published in PubChem BioAssay AID1159580 (chemical genetic matrix, 2015).
In all, about 5,500 compounds went through this assay and about 2,000 (36%) were called active. Roughly 18% stayed inconclusive and do not appear here. Cut-off read from the data, not from the text of the source: active = normalized growth mostly below about 0.91 (no sharp cut-off); inconclusive = no clear call, values can overlap the other calls; inactive = mostly above about 0.92. The list shows a part of the results.

Assay: chemical genetic growth profiling, strain panel (AID 1159580);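 note: tested at 20 µM; growth read once vehicle control cultures reached saturation at 30 °C; 1 = growth at the plate median or of vehicle wells; lower values mean less growth of the strain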
Conditions: growth OD

Measured: normalized growth

Nc1ncn([C@@H]2O[C@H](CO)[C@@H](O)[C@H]2O)c(=O)n1
inactive: S. cerevisiae deletion strains, locus YJR066W, strain TOR1, hits give low values 0.948 | S. cerevisiae deletion strains, locus YKL009W, strain mrt4, hits give low values 1 | S. cerevisiae deletion strains, locus YKL068W, hits give low values 0.997 | S. cerevisiae deletion strains, locus YKL085W, strain MDH1 (second series), hits give low values 0.989 | S. cerevisiae deletion strains, locus YKL085W, strain MDH1, hits give low values 0.989 | S. cerevisiae deletion strains, locus YKL160W, strain elf1, hits give low values 0.99 | S. cerevisiae deletion strains, locus YKL190W, strain CNB1, hits give low values 1.01 | S. cerevisiae deletion strains, locus YKR001C, strain vps1, hits give low values 1.02 | S. cerevisiae deletion strains, locus YKR026C, strain gcn3, hits give low values 1.07 | S. cerevisiae deletion strains, locus YKR091W, strain srl3, hits give low values 0.967 | S. cerevisiae deletion strains, locus YLL001W, strain dnm1, hits give low values 0.952 | S. cerevisiae deletion strains, locus YLL026W, hits give low values 0.997 | S. cerevisiae deletion strains, locus YLL041C, strain sdh2, hits give low values 0.989 | S. cerevisiae deletion strains, locus YLR027C, strain aat2, hits give low values 0.985 | S. cerevisiae deletion strains, locus YLR039C, strain RIC1, hits give low values 1.01 | S. cerevisiae deletion strains, locus YLR058C, strain SHM2, hits give low values 1.02 | S. cerevisiae deletion strains, locus YLR102C, strain apc9, hits give low values 0.993 | S. cerevisiae deletion strains, locus YLR113W, strain HOG1, hits give low values 0.951 | S. cerevisiae deletion strains, locus YLR221C, strain rsa3, hits give low values 1.01 | S. cerevisiae deletion strains, locus YLR258W, strain gsy2, hits give low values 0.992 | S. cerevisiae deletion strains, locus YLR262C, strain YPT6 (second series), hits give low values 0.955 | S. cerevisiae deletion strains, locus YLR262C, strain YPT6, hits give low values 1.06 | S. cerevisiae deletion strains, locus YLR268W, strain sec22, hits give low values 0.99 | S. cerevisiae deletion strains, locus YLR320W, strain mms22, hits give low values 1 | S. cerevisiae deletion strains, locus YLR330W, strain CHS5, hits give low values 1 | S. cerevisiae deletion strains, locus YLR342W, strain FKS1 (second series), hits give low values 1 | S. cerevisiae deletion strains, locus YLR342W, strain FKS1, hits give low values 0.932 | S. cerevisiae deletion strains, locus YLR357W, strain rsc2, hits give low values 1.01 | S. cerevisiae deletion strains, locus YLR370C, strain arc18, hits give low values 0.985 | S. cerevisiae deletion strains, locus YLR371W, strain rom2, hits give low values 0.994 | S. cerevisiae deletion strains, locus YLR384C, strain iki3, hits give low values 0.974 | S. cerevisiae deletion strains, locus YLR418C, strain cdc73, hits give low values 0.973 | S. cerevisiae deletion strains, locus YML016C, strain PPZ1, hits give low values 1.01 | S. cerevisiae deletion strains, locus YML032C, strain rad52, hits give low values 0.998 | S. cerevisiae deletion strains, locus YML120C, strain ndi1, hits give low values 0.986 | S. cerevisiae deletion strains, locus YML124C, strain tub3, hits give low values 1 | S. cerevisiae deletion strains, locus YMR058W, strain fet3, hits give low values 0.989 | S. cerevisiae deletion strains, locus YMR078C, strain ctf18, hits give low values 0.992 | S. cerevisiae deletion strains, locus YMR125W, strain sto1, hits give low values 0.962 | S. cerevisiae deletion strains, locus YMR129W, hits give low values 0.996 | S. cerevisiae deletion strains, locus YMR205C, strain PFK2, hits give low values 0.967 | S. cerevisiae deletion strains, locus YMR223W, strain ubp8, hits give low values 0.989 | S. cerevisiae deletion strains, locus YMR231W, strain pep5, hits give low values 0.985 | S. cerevisiae deletion strains, locus YMR307W, strain GAS1, hits give low values 0.982 | S. cerevisiae deletion strains, locus YNL067W, strain RPL9B, hits give low values 1.02 | S. cerevisiae deletion strains, locus YNL071W, strain lat1, hits give low values 1.01 | S. cerevisiae deletion strains, locus YNL153C, strain GIM3, hits give low values 1.04 | S. cerevisiae deletion strains, locus YNL183C, strain NPR1, hits give low values 0.935 | S. cerevisiae deletion strains, locus YNL209W, strain ssb2, hits give low values 0.997 | S. cerevisiae deletion strains, locus YNL233W, strain BNI4, hits give low values 1.03 | S. cerevisiae deletion strains, locus YNL248C, strain rpa49, hits give low values 0.951 | S. cerevisiae deletion strains, locus YNL250W, strain rad50, hits give low values 1.01 | S. cerevisiae deletion strains, locus YNL271C, strain bni1, hits give low values 1 | S. cerevisiae deletion strains, locus YNL298W, strain CLA4, hits give low values 1 | S. cerevisiae deletion strains, locus YNL307C, strain MCK1, hits give low values 0.998 | S. cerevisiae deletion strains, locus YNL322C, strain KRE1 (second series), hits give low values 0.978 | S. cerevisiae deletion strains, locus YNL322C, strain KRE1, hits give low values 1.01 | S. cerevisiae deletion strains, locus YNR049C, strain mso1, hits give low values 0.968 | S. cerevisiae deletion strains, locus YNR052C, strain pop2, hits give low values 0.993 | S. cerevisiae deletion strains, locus YOL006C, strain TOP1, hits give low values 1.07 | S. cerevisiae deletion strains, locus YOL012C, strain htz1 0.991 | S. cerevisiae deletion strains, locus YOL147C, strain pex11, hits give low values 1 | S. cerevisiae deletion strains, locus YOR001W, strain rrp6, hits give low values 0.976 | S. cerevisiae deletion strains, locus YOR061W, strain CKA2, hits give low values 1.02 | S. cerevisiae deletion strains, locus YOR069W, strain VPS5, hits give low values 1.01 | S. cerevisiae deletion strains, locus YOR070C, strain gyp1, hits give low values 0.99 | S. cerevisiae deletion strains, locus YOR080W, strain dia2, hits give low values 0.967 | S. cerevisiae deletion strains, locus YOR083W, strain WHI5, hits give low values 0.968 | S. cerevisiae deletion strains, locus YOR106W, strain vam3, hits give low values 0.959 | S. cerevisiae deletion strains, locus YOR136W, strain idh2, hits give low values 1 | S. cerevisiae deletion strains, locus YOR144C, strain elg1, hits give low values 0.99 | S. cerevisiae deletion strains, locus YOR184W, strain ser1, hits give low values 0.996 | S. cerevisiae deletion strains, locus YOR231W, strain MKK1, hits give low values 0.974 | S. cerevisiae deletion strains, locus YOR265W, strain rbl2, hits give low values 0.989 | S. cerevisiae deletion strains, locus YOR270C, strain vph1, hits give low values 0.958 | S. cerevisiae deletion strains, locus YOR290C, strain snf2, hits give low values 1.01 | S. cerevisiae deletion strains, locus YOR316C, strain cot1, hits give low values 0.997 | S. cerevisiae deletion strains, locus YPL051W, strain arl3, hits give low values 0.992 | S. cerevisiae deletion strains, locus YPL078C, strain atp4, hits give low values 0.958 | S. cerevisiae deletion strains, locus YPL106C, strain sse1, hits give low values 0.978 | S. cerevisiae deletion strains, locus YPL240C, strain hsp82, hits give low values 0.986 | S. cerevisiae deletion strains, locus YPL241C, strain CIN2, hits give low values 1.01 | S. cerevisiae deletion strains, locus YPL256C, strain CLN2, hits give low values 0.975 | S. cerevisiae deletion strains, locus YPR119W, strain clb2, hits give low values 0.99 | S. cerevisiae deletion strains, locus YPR141C, strain kar3, hits give low values 0.99 | S. cerevisiae deletion strains, locus YPR163C, strain tif3, hits give low values 0.998 | S. cerevisiae deletion strains, locus YPR167C, strain met16, hits give low values 0.994 | S. cerevisiae deletion strains, strain wtn01, hits give low values 1.01 | S. cerevisiae strains, strain wild type, hits give low values 1.01
